# From ChEMBL document CHEMBL4513216, “Probing the Open Global Health Chemical Diversity Library for Multistage-Active Starting Points for Next-Generation Antimalarials” (ACS Infect Dis, 2020)
# Out of some 69,000 compounds screened, about 8,600 (12%) showed an effect of 50% or more. The full list was thinned out, with strong results kept by preference.
# Test system: Plasmodium berghei
# Assay: Screen against P. berghei liver stage (PbLuc), transformed with Luciferase, at 10uM
# Type: functional, HepG2
# Settings: tested at 10 uM
row,Compound,INHIBITION
1,Cc1cc(C)c(S(=O)(=O)Nc2ccccc2CC(F)(F)F)cc1C(=O)O,15.9%
2,CCC1=N[C@@]2(CC[C@@H]3CN(Cc4ccccc4C)C[C@@H]32)C(=O)N1C,46.6%
3,CS(=O)(=O)CCC(=O)NC1(c2cccc(Br)c2)CC1,5.14%
4,CCc1ccc(C(C)NC(=O)c2ccc(CS(C)(=O)=O)o2)cc1 (stereo unspecified),50.8%
5,O[C@@H]1C[C@H]2CN(CC3CCCCC3)[C@H](Cc3ccccc3)CN2C1,16.2%
6,NCC1Cc2cc(-c3cncc(C(=O)N4CCCCC4)n3)cc(F)c2O1 (stereo unspecified),18.3%
7,CCOc1ccc2[nH]c(=O)c(CN3CCC(N4CCCC4)CC3)cc2c1,-1.54%
8,Cn1nc(CN2CCCC2)c2c1CN(C(=O)c1cnccn1)CC2,43.4%
9,Cc1ccc(CN2C[C@@H]3CCCO[C@@H]3[C@H](NC(=O)CC3CC3)C2)s1,49.3%
10,Cc1cnc(N2CCC(c3ccccc3)CC2)nc1-c1ccnn1C,68%
11,CN(Cc1cnn(C)c1)C(=O)NCCc1ccc2c(c1)OCCO2,-2.862%
12,Cc1cc(CNCC2Cn3nnc(C)c3CO2)oc1C (stereo unspecified),60%
13,O=C(C1CCOC1)N1C[C@H]2CN(Cc3cccc(F)c3)C(=O)[C@H]2C1 (stereo partly specified),34.9%
14,Cn1c(CN2CCCC2)nnc1C1CCCN(C(=O)N2CCOCC2)C1 (stereo unspecified),5.78%
15,Cn1ncc2c1CCCC2NCc1cccc(F)c1 (stereo unspecified),4.71%
16,CN1CCC(Cc2nc(-c3cnccn3)n(Cc3ccccc3)n2)CC1,-14.3%
17,CN(Cc1ccncc1)Cc1cnn(-c2ccc(F)cc2)c1,51.8%
18,Cc1nc(CCC(N)=O)cc(C2CCCN2S(C)(=O)=O)n1 (stereo unspecified),26.1%
19,O=C(NCCN1CCCC1)C1(c2ccc(Cl)cc2)CCOCC1,33.85%
20,CC(C)(C)c1n[nH]c(C2CN(C(=O)CCc3cccs3)CCO2)n1 (stereo unspecified),-32.5%
21,Cc1nsc(NC(=O)N2CCc3sccc3C2)n1,24.1%
22,CN(C)c1cc(C2CCCN(C(=O)c3ccc(=O)[nH]n3)C2)ccn1 (stereo unspecified),34.1%
23,CN(C)[C@H]1CN(C(=O)c2ccc3sc4c(c3c2)CCNC4=O)C[C@@H]1O,-26%
24,Cc1cnc(N2C(=O)CSC2c2ccc(F)cc2)s1 (stereo unspecified),44.8%

row,Compound,INHIBITION
1,O=C(c1c[nH]cn1)N1CCC(F)(F)C2(CCN(c3ncccn3)C2)C1 (stereo unspecified),2.41%
2,CN1CCC(N(CCc2ccccc2)C(=O)c2ccoc2)CC1,32.8%
3,N#CC1CCCN(C(=O)Cn2ncc(N3CCCC3)cc2=O)C1 (stereo unspecified),44.9%
4,COCc1cccc(S(=O)(=O)Nc2ncc(C)s2)c1,14.2%
5,CN(CCn1nc2ccccn2c1=O)CC(=O)N(C)C1CCCCC1,-111%
6,COCCN1C[C@@H](C)[C@@]2(COCCN(C(=O)Cc3ccccc3)C2)C1,-8.94%
7,CC(NC(N)=O)C(=O)N(C)Cc1cccc(C(F)(F)F)c1 (stereo unspecified),12%
8,COc1ccc(C)cc1CC(=O)NS(=O)(=O)c1ccc(C(N)=O)cc1,-2.19%
9,CN(C)CCN1C2(CCN(Cc3nccs3)C2)c2ccccc2S1(=O)=O (stereo unspecified),80%
10,COC1(CNC(=O)c2ccc3nsnc3c2)CCSC1 (stereo unspecified),-3.83%
11,O=S(=O)(CCC1CCCO1)NCc1ncc(-c2ccccc2)o1 (stereo unspecified),20%
12,CC(C)N(Cc1ccccn1)S(=O)(=O)N1CCCC1c1ccco1 (stereo unspecified),7.515%
13,Cc1ccc(C(=O)N(C)Cc2csc(Br)c2)c(=O)[nH]1,21.8%
14,Cc1nc(NC2(CN3CCCCC3)CCCCC2)c2cnn(C)c2n1,40.5%
15,Cc1occc1C(=O)N1CCc2c(COCC3CC3)cncc2C1,27.9%
16,Cc1nc(CCNCc2c(C)nn(C)c2N2CCOCC2)cs1,-1%
17,Cc1ccc(N2N=C(C(N)=O)S(=O)(=O)c3cccnc32)cc1,41.5%
18,CN(Cc1ccco1)Cc1ccccc1CNC(=O)c1cnc[nH]1,69.3%
19,Cc1ccc(NC(=O)Cn2cc(I)cn2)cc1,23.2%
20,Cc1ccc2cccc(C(=O)NCCOCC3CC3)c2n1,-58.5%
21,CC(=O)N1CCC(C)(c2cc(C(=O)NCC(C)(C)C)nc(C)n2)CC1,37.9%
22,CCN1CCCc2cc(-c3cncn3C(C)CN3CCOCC3)ccc21 (stereo unspecified),27.6%
23,Cc1ncc(CN2CCC(O)(c3ccccc3F)CC2)cn1,-4.675%
24,Cc1ccnc(NCCNC(=O)c2ccccc2NCC(=O)O)c1,11.6%

row,Compound,INHIBITION
1,CNc1cc(C)nc(C2CN(Cc3cncs3)CCO2)c1 (stereo unspecified),11.1%
2,CC1(C)CN(Cc2csc(CS(C)(=O)=O)n2)Cc2ccccc21,60.8%
3,COc1cccc(C2CCCN2C(=O)NCCCn2cccn2)c1 (stereo unspecified),45.7%
4,CN(C)CCO[C@@H]1CC[C@H]2[C@H]1OCCN2C(=O)c1ccc(F)cc1,42.1%
5,Cc1ccc(S(=O)(=O)Nc2cnn(C3CCOCC3)c2)cc1C,-52.5%
6,COc1ccc(N(c2ccccc2)c2ccc(C(=O)O)s2)cc1,66.4%
7,CC(C)CCN1CCCC(Cn2cc(CCO)nn2)C1 (stereo unspecified),6.69%
8,CC(Cn1cncn1)NCCN1CCc2ccccc2C1 (stereo unspecified),45.1%
9,CC(C)NC(=O)N(Cc1cc(O)nc2ccccc12)C(C)C,-10.3%
10,Cc1nc(O)cc(C2CCCN2CCO)n1 (stereo unspecified),13.5%
11,CCN(CCCNc1ncnc2cc(F)c(F)cc12)S(C)(=O)=O,-4.93%
12,CCOC(=O)N[C@H]1C[C@@H](C(=O)NCCc2cccc(Cl)c2)N(C)C1,55%
13,O=C(CCc1nc(-c2cccnc2)no1)NCC1CCN(C2CC2)C1 (stereo unspecified),11%
14,CS(=O)(=O)N1CCOCC12CCN(Cc1ccc(F)cc1)CC2,57.3%
15,CC1CCCCN1S(=O)(=O)NCCNC(=O)c1ncccc1O (stereo unspecified),-27.3%
16,CCc1nc2ccccc2c(=O)n1CC1(O)CCN(CC(=O)OC)CC1,13.5%
17,Cc1c(C(=O)NCC2CCS(=O)(=O)C2)cnn1-c1ccccc1 (stereo unspecified),57.8%
18,Cc1nc(N2CCOCC2)nc2c1CN(CC(=O)N(C)C)CC2,16.8%
19,O=C1CC2(CCCC2)CC(=O)N1Cc1nccs1,28.4%
20,Cc1ccc(CCN[C@@H]2c3ccccc3C3(CCNCC3)[C@H]2O)s1,54.4%
21,O=C(O)c1cccnc1CN1CCCC1CCc1ccccc1 (stereo unspecified),51.2%
22,CC(C)CNC(=O)c1c(-n2cnnn2)sc2c1CCCC2,68.1%
23,CN1CCC2(CCCN(c3nccc(C(F)(F)F)n3)C2)CC1,-2.35%
